The supplement of paper PMC3616981

Compound: CC(C)c1cccc(C(C)C)c1N1C(=O)c2ccc(O)cc2C1=O
Assay: reporter fold induction vs vehicle; higher = higher reporter activity
Experimental: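 Attagene multiplexed transcription-factor reporter assay (48 cis response elements and 25 trans nuclear-receptor constructs) treated with 5HPP-33 at 8 concentrations (0.091–200 µM). The response is fold induction of reporter activity relative to vehicle control. Cell line and time not stated in the paper; tested in ToxCast Phase II for this study.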

| Target | reporter fold induction (0.091 µM) | reporter fold induction (0.274 µM) | reporter fold induction (0.823 µM) | reporter fold induction (2.469 µM) | reporter fold induction (7.407 µM) | reporter fold induction (22.22 µM) | reporter fold induction (66.67 µM) | reporter fold induction (200 µM) |
| --- | --- | --- | --- | --- | --- | --- | --- | --- |
| RORE_CIS | 1.04 | 1.06 | 1.06 | 0.974 | 1.08 | 1.15 | 1.84 | 1.72 |
| ERE_CIS | 1.55 | 2.27 | 1.01 | 0.967 | 4.09 | 3.27 | 4.08 | 0.978 |
| GAL4_TRANS | 1.03 | 0.907 | 0.951 | 0.908 | 0.842 | 0.905 | 0.61 | 0.53 |
| PPARa_TRANS | 1.19 | 1.13 | 0.988 | 0.988 | 0.912 | 0.775 | 0.936 | 0.812 |
| M_19_TRANS | 1.08 | 0.97 | 1.01 | 0.967 | 0.981 | 0.997 | 1.01 | 1.02 |
